Results as given in the supplement of paper PMC13380429.

System: Vero E6 infected with SARS-CoV-2
Test: inhibition of SARS-CoV-2 cytopathic effect; higher = more antiviral protection, active = above 15
Conditions: 48 h

Measured: inhibition of SARS-CoV-2 cytopathic effect

CN1CCN(C(=O)c2cc3cc(Cl)ccc3[nH]2)CC1
inactive: 1 nM -0.68% | 8.33 nM 0.59% | 100 nM -1.58% | 833.33 nM -1.48% | 10000 nM -1.13%

CS(=O)(=O)c1ccc(-c2cc(Br)sc2-c2ccc(F)cc2)cc1
inactive: 1 nM 3.29% | 8.33 nM -0.45% | 100 nM -5.25% | 833.33 nM -3.46% | 10000 nM -5.5%

CC(C)(Oc1ccc(Cl)cc1)C(=O)OCCOC(=O)c1cccnc1 [etofibrate]
inactive: 1 nM 0.78% | 8.33 nM 2.82% | 100 nM 0.41% | 833.33 nM 0.22% | 10000 nM -10.1%

CC[C@H]1OC(=O)[C@H](C)[C@@H](O[C@H]2C[C@@](C)(OC)[C@@H](O)[C@H](C)O2)[C@H](C)[C@@H](O[C@@H]2O[C@H](C)C[C@H](N(C)C)[C@H]2O)[C@](C)(O)C[C@@H](C)C(=O)[C@H](C)[C@@H](O)[C@]1(C)O [erythromycin]
inactive: 1 nM -0.74% | 8.33 nM -0.54% | 100 nM -1.16% | 833.33 nM 2.65% | 10000 nM 1.91%

CCOc1ccc(Nc2nc(-c3c(C)nc4ccccn34)cs2)cc1
inactive: 1 nM -1.73% | 8.33 nM -0.39% | 100 nM -1.68% | 833.33 nM 2.2% | 10000 nM 1.71%

CSc1ccc(OCc2ncc([N+](=O)[O-])n2C)cc1 [fexinidazole]
inactive: 1 nM -1.82% | 8.33 nM -1.7% | 100 nM -1.88% | 833.33 nM -3.53% | 10000 nM -0.36%
